For 13 compounds, Potency, outcome and max response results are on record in PubChem BioAssay (Tox21).

Assay [1] can be described thus: qHTS assay to identify small molecule agonists of H2AX - cell viability counter screen (AID 1224847; calls by dose curve;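 further: wild-type CHO-K1 cells; top concentration of the series differs between compounds; nearly all actives have a fitted effect of over 30% in size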). The method in brief: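 For this counter screen, overnight-attached CHO-K1 cells received test compounds (15 concentrations, 0.76% DMSO final); 3 hr later at 37C, CellTiter-Glo reagent was added and luminescence recorded after 30 min at room temperature.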
(In qHTS, concentration-response curves come from the screen itself.)

A short description of assay [2]: qHTS RealTime-Glo MT Cell Viability Assay in HepG2 cells - 24 hour (AID 1224867). Further: nearly all actives have a fitted effect of over 50% in size. The method in brief:
(§1)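 Luminescence read-out: viable HepG2 cells reduce a prosubstrate to a NanoLuc substrate, giving a signal proportional to live cell number. Reads taken at 0, 8, 16, 24, 32 and 40 h of compound exposure at 37 C.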

Assay [3] in a line: qHTS RealTime-Glo MT Cell Viability Assay in HEK293 cells - 32 hour (AID 1224868). Further: top concentration of the series differs between compounds; nearly all actives have a fitted effect of over 50% in size. The procedure, abridged:
(§2)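 Nonlytic real-time viability readout: viable cells convert prosubstrate to NanoLuc substrate, giving luminescence proportional to live cell number. HEK293, 600 cells/well, compound added after 5 h, continuous culture at 37 C.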

A short description of assay [4]: A CellTox Green Cytotoxicity Assay to monitor cytotoxicity in HEK293 cells - 0 hour (AID 1224869). Further: nearly all actives have a fitted effect of over 50% in size. The procedure, abridged: (§3)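 Fluorescence from a DNA-binding dye excluded by viable cells was measured repeatedly in the same HEK293 wells (600 cells/well) during continuous compound exposure at 37 C. Each assay gives one read point: 0, 8, 16, 24, 32 or 40 h.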
Assay [5] in a line: qHTS RealTime-Glo MT Cell Viability Assay in HepG2 cells - 40 hour (AID 1224870). Further: nearly all actives have a fitted effect of over 50% in size. The procedure, abridged: (§4)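 HepG2 cells (600/well) mixed with RealTime-Glo MT reagent, settled 5 h at 37 C/5% CO2 before compound addition. Nonlytic NanoLuc luminescence from viable-cell prosubstrate reduction read repeatedly during 40 h treatment at 37 C.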
Assay [6] can be described thus: A CellTox Green Cytotoxicity Assay to monitor cytotoxicity in HEK293 cells - 40 hour (AID 1224871). Further: nearly all actives have a fitted effect of over 45% in size. The method in brief:
as §3

A short description of assay [7]: qHTS RealTime-Glo MT Cell Viability Assay in HEK293 cells - 16 hour (AID 1224872). The procedure, abridged:
as §2

A short description of assay [8]: qHTS RealTime-Glo MT Cell Viability Assay in HepG2 cells - 8 hour (AID 1224873). Further: nearly all actives have a fitted effect of over 55% in size. The procedure, abridged:
as §4

Assay [9] can be described thus: qHTS RealTime-Glo MT Cell Viability Assay in HEK293 cells - 40 hour (AID 1224874). Further: nearly all actives have a fitted effect of over 50% in size. To be noted: RealTime-Glo luminescence; max response: stronger effect = lower value. The method in brief:
(§5)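 Luminescence, which tracks viable cell number through reduction of the prosubstrate to a NanoLuc substrate, was read over continuous 37 C culture. Cells (600/well) were premixed with reagent and rested 5 h before 23 nL of compound in DMSO was pinned.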

The nature of assay [10]: A CellTox Green Cytotoxicity Assay to monitor cytotoxicity in HEK293 cells - 24 hour (AID 1224875). Further: series mostly up to about 77 µM; nearly all actives have a fitted effect of over 45% in size. The procedure, abridged:
as §3

Assay [11] in a line: A CellTox Green Cytotoxicity Assay to monitor cytotoxicity in HepG2 cells - 16 hour (AID 1224876). Further: nearly all actives have a fitted effect of over 45% in size. Further: potency means the concentration at half of the fitted maximal effect. The method in brief:
(§6)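 Real-time cytotoxicity: fluorescence of a cell-impermeant cyanine dye binding DNA of dead HepG2 cells, measured repeatedly (0–40 h) during compound exposure at 37 C. Cells seeded 600/well with reagent, dosed after 5 h.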

Assay [12] in a line: qHTS RealTime-Glo MT Cell Viability Assay in HepG2 cells - 32 hour (AID 1224877). Further: nearly all actives have a fitted effect of over 55% in size. The method in brief:
as §1

A short description of assay [13]: A CellTox Green Cytotoxicity Assay to monitor cytotoxicity in HepG2 cells - 24 hour (AID 1224878). Further: nearly all actives have a fitted effect of over 45% in size. Further: potency means the concentration at half of the fitted maximal effect. The method in brief:
as §6

Assay [14] can be described thus: A CellTox Green Cytotoxicity Assay to monitor cytotoxicity in HepG2 cells - 40 hour (AID 1224879). Further: nearly all actives have a fitted effect of over 40% in size. Further: potency means the concentration at half of the fitted maximal effect. The procedure, abridged:
as §6

A short description of assay [15]: qHTS RealTime-Glo MT Cell Viability Assay in HEK293 cells - 0 hour (AID 1224880). The method in brief:
as §5

Assay [16] is described as follows: A CellTox Green Cytotoxicity Assay to monitor cytotoxicity in HEK293 cells - 32 hour (AID 1224881). Further: nearly all actives have a fitted effect of over 40% in size. The method in brief:
as §3

Assay [17] in a line: A CellTox Green Cytotoxicity Assay to monitor cytotoxicity in HepG2 cells - 0 hour (AID 1224882). Further: nearly all actives have a fitted effect of over 35% in size. The procedure, abridged: as §6
Assay [18] can be described thus: A CellTox Green Cytotoxicity Assay to monitor cytotoxicity in HepG2 cells - 32 hour (AID 1224883). Further: nearly all actives have a fitted effect of over 50% in size. Further: potency means the concentration at half of the fitted maximal effect. The procedure, abridged: as §6

“And” between values parts separate entries of the source, which are not always exact repeats. Identical values can stand only once. Results filed as inconclusive are left out. A structure can be active in one record and inactive in another. The source made the active and inactive calls. Unless noted, the call rests on the fitted dose curve; in most records, active means well fitted curve in the direction sought with a large enough effect in the repeat runs; inconclusive means weak or mixed curves; inactive means no such curve, though single readings can be large; an effect the other way counts as inactive or inconclusive.
On the % scale 0 is the no-effect control and ±100 the full control effect.

On to `COc1ccc(NC(C)=O)cc1N`, for which the Potency result in assay [1], in assay [3], in assay [6], in assay [7], in [10] and in assay [15] was “inactive” throughout. For the same compound, the Potency result in assay [16] was “inactive”. Moreover, the outcome in assay [2], in [4], in assay [5], in assay [8], in assay [12] and in assay [17] was inactive. In [9], the max response is 6.82% (inactive) and 6.45% (inactive). The Potency entry in assay [11] is “inactive and 21.9 µM (active)”; in assay [13] it was “inactive and 49 µM (active)”; in assay [14] it was “inactive and 43.6 µM (active)”; in [18], “inactive and 43.6 µM (active)”.

Regarding `O=C1CCC(N2C(=O)c3ccccc3C2=O)C(=O)N1` (configuration not stated), the Potency entry in [1], in assay [3], in [6], in assay [7], in assay [10] and in assay [11] was “inactive” in each case. In addition, the Potency entry in assay [13], in [14], in assay [15], in [16] and in assay [18] was “inactive” each time. For the same compound, the compound was called inactive in [2], in [4], in assay [5], in [8], in assay [12] and in assay [17]. For the same compound, the max response in assay [9] is 7.18% (inactive) and -6.83% (inactive).

On to `CCCCCCCCCCCCS`, for which the Potency entry in [1], in assay [3], in [6], in assay [7], in assay [10] and in [11] was “inactive” throughout. Besides, the Potency entry in assay [13], in [14], in assay [15], in [16] and in assay [18] was “inactive” throughout. Further, the outcome in assay [2], in assay [4], in [5], in assay [8], in assay [12] and in [17] was inactive. Also, in [9], the max response was 0.961% (inactive) and 6.67% (inactive).

As to `C=CCNC(N)=S`, the Potency entry in [1], in assay [3], in assay [6], in assay [7], in [10] and in assay [11] was “inactive” throughout. Further, the Potency result in [13], in assay [14], in assay [15], in assay [16] and in [18] was “inactive” throughout. In addition, the compound was called inactive in assay [2], in [4], in assay [5], in [8], in [12] and in [17].

As for `CCCCCCCCC/C=C/CC1CC(=O)OC1=O` (configuration not stated), the Potency entry in assay [1], in [3], in [6], in assay [7], in assay [10] and in [11] was “inactive” in each case. Also, the Potency entry in assay [13], in [14], in assay [15], in [16] and in assay [18] was “inactive” throughout. Besides, the call in [2], in assay [4], in assay [5], in assay [8], in [12] and in assay [17] was inactive. Moreover, in [9], the max response is -19.7% (inactive) and -2.36% (inactive).

On to `O=C(O)c1cc(=O)c2c(OCC(O)COc3cccc4oc(C(=O)O)cc(=O)c34)cccc2o1`, for which the Potency result in assay [1], in assay [3], in assay [6], in assay [7], in assay [10] and in [11] was “inactive” in each case. The Potency entry in assay [13], in assay [14], in assay [15], in [16] and in assay [18] was “inactive” in each case. Besides, the compound was called inactive in assay [2], in assay [4], in assay [5], in [8], in assay [12] and in assay [17]. In assay [9], the max response was 0.302% (inactive) and 1.24% (inactive).

For `CCCCCCOCCO`, the Potency entry in assay [1], in assay [3], in assay [6], in [7], in assay [10] and in [11] was “inactive” each time. Also, the Potency entry in [13], in assay [14], in assay [15], in assay [16] and in [18] was “inactive” each time. Further, the outcome in assay [2], in assay [4], in [5], in [8], in [12] and in assay [17] was inactive. Also, the max response in assay [9] was -2.7% (inactive) and 0.672% (inactive).

For `CC1=CCC2CC1C2(C)C` (configuration not stated), the Potency result in assay [1], in assay [3], in [6], in assay [7], in [10] and in assay [11] was “inactive” in each case. For the same compound, the Potency entry in assay [13], in assay [14], in assay [15], in assay [16] and in assay [18] was “inactive” in each case. The call in assay [2], in [4], in assay [5], in assay [8], in [12] and in [17] was inactive. Moreover, the max response in assay [9] was -11.4% (inactive) and 10.5% (inactive).

Take `O=C=NCCCCCCN=C=O`: the Potency entry in [1], in assay [3], in assay [6], in [7], in assay [10] and in assay [11] was “inactive” each time. Besides, the Potency entry in [13], in [14], in assay [15], in assay [16] and in [18] was “inactive” in each case. The compound was classed as inactive in assay [2], in [4], in [5], in assay [8], in assay [12] and in [17]. In addition, the max response in [9] is 4.38% (inactive).

Take `CN(C)CCC(c1ccccc1)c1ccccn1` (configuration not stated): the Potency result in assay [1], in assay [3], in assay [6], in assay [7], in [10] and in assay [11] was “inactive” throughout. The Potency result in assay [13], in assay [14], in [15], in assay [16] and in [18] was “inactive” each time. The result in assay [2], in [4], in assay [5], in [8], in [12] and in assay [17] was inactive. Further, the max response in assay [9] is 7.85% (inactive) and 1.55% (inactive).

Take `Cc1ccc2oc(=O)ccc2c1`: the Potency entry in assay [1], in assay [3], in assay [6], in assay [7], in assay [10] and in [11] was “inactive” each time. Further, the Potency entry in assay [13], in assay [14], in assay [15], in assay [16] and in assay [18] was “inactive” throughout. For the same compound, the outcome in assay [2], in [4], in [5], in [8], in assay [12] and in assay [17] was inactive. Besides, the max response in assay [9] was -2.42% (inactive) and -2.11% (inactive).

On to `O=C(O)c1ccc(C(=O)O)cc1`, for which the Potency result in [1], in [3], in assay [6], in assay [7], in assay [10] and in assay [11] was “inactive” each time. The Potency result in assay [13], in [15], in assay [16] and in assay [18] was “inactive” throughout. Also, the compound was called inactive in [2], in [4], in assay [5], in [8], in [12] and in [17]. Further, the max response in assay [9] was -0.318% (inactive) and 3.28% (inactive). Moreover, in assay [14], the Potency result was “inactive and 15.5 µM (active)”.

Turning to `CCCCOC(=O)COc1ccc(Cl)cc1Cl`, the Potency entry in [1], in [3], in assay [6], in [7], in assay [10] and in assay [11] was “inactive” in each case. Also, the Potency result in assay [13], in assay [14], in assay [15], in assay [16] and in assay [18] was “inactive” throughout. In addition, the compound was called inactive in [2], in assay [4], in assay [5], in assay [8], in [12] and in assay [17].
